Compounds with a hit are over-represented: about 2.4% of the library has one in this group of screens.
GCN5L2 inh: inhibitors of human GCN5L2 histone acetyltransferase. Q92830. GCN5L2 HAT assay, ThioGlo1 CoA-SH fluorescence. Potency, µM (highest dose often 58.9 µM), without a hit: top-dose activity change, negative = inhibition, actives largely listed as inhibitors. 390,000 compounds, 0.21% hits; note: % is set by controls: 0 for no effect and ±100 for the full control effect
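Compounds, pin-transferred from DMSO stocks, meet 20nM GCN5L2 for 15 min before the reaction begins with H3(1-25) peptide (75uM) and acetyl-CoA (70uM). Thiol-reactive ThioGlo1 reports CoA release over 20 min at room temperature.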
POLH inh: DNA polymerase eta (human) inhibition. recombinant Pol eta, fluorescent DNA replication assay. Potency, µM (series often up to 114 µM), for inactives: top-dose activity change, negative = inhibition, actives largely listed as inhibitors. 390,000 compounds, 1.2% hits. AID 588591; note: % is set by controls: 0 for no effect and ±100 for the full control effect
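Pol eta (10 nM) was preincubated with compounds for 15 min at room temperature, after which fluorescent replication substrate (50 nM final) was added to start the reaction. Fluorescence was read kinetically at 0 and 10 min.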
GLS inhibitor: blocks human kidney-isoform glutaminase activity; GLS enzymatic activity, qHTS titration; Potency, µM (top dose mostly 45.5 µM), without a hit: at the top dose activity change, negative = inhibition, actives largely listed as inhibitors; 410,000 compounds, 0.21% hits; note: % is set by controls: 0 for no effect and ±100 for the full control effect
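Assay buffer: 45 mM KH2PO4 pH 8.2, 0.02% Tween-20. hKGA acts on L-glutamine (1 mM solution added); product glutamate is reported by an oxidase/peroxidase Amplex Red coupling, with fluorescence taken at baseline and 30 min.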
Pol kappa inh: DNA polymerase kappa (human) inhibition; Q9UBT6; purified Pol kappa, fluorescent DNA synthesis assay, 10 min; Potency, µM (titrated, usually from 107 µM), for the others: at the top dose activity, negative = inhibition, usual class: inhibitors; 400,000 compounds, 0.53% hits; note: % is set by controls: 0 for no effect and ±100 for the full control effect
Target sequence (Q9UBT6 whole entry, looked up): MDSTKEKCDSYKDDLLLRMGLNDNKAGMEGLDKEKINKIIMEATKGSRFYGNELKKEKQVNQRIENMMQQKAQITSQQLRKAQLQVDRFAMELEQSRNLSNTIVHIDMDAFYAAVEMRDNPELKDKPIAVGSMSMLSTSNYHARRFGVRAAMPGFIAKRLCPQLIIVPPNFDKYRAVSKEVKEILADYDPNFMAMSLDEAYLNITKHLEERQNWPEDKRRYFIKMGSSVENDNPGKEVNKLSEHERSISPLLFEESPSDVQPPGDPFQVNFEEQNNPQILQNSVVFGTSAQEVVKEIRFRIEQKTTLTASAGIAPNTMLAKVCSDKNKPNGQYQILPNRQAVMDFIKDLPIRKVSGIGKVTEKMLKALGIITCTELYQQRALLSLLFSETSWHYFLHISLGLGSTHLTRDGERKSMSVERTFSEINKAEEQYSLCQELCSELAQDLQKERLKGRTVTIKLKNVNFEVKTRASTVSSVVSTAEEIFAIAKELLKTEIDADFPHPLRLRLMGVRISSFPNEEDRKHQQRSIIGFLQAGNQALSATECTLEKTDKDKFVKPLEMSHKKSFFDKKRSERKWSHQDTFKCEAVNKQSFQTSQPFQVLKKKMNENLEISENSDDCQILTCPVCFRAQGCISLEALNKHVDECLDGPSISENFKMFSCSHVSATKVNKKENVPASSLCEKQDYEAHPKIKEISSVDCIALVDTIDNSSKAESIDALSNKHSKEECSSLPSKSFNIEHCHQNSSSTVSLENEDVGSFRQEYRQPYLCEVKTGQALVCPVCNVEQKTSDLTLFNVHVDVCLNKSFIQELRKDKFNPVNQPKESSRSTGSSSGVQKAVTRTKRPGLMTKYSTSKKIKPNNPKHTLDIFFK
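Pol kappa 10 nM + cpd, 15 min RT; start w/ substrate 50 nM final; fluorescence kinetic read, 0 and 10 min. Neg ctrl: buffer, no enzyme.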
Pol iota inh: DNA polymerase iota (human) inhibition; Q9UNA4; Pol iota fluorescent replication assay, 10 min; Potency, µM (top dose mostly 115 µM), inactives show at the highest dose activity, negative = inhibition, most hits filed as inhibitors; 390,000 compounds, 1% hits
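Fluorescent replication assay read twice, at 0 min and 10 min after adding 50 nM (final) substrate. Enzyme (10 nM) and compounds were first incubated 15 min at room temperature; enzyme-free buffer wells were negative controls.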
POLB inh: inhibitors of human DNA polymerase beta; Pol beta primer extension/strand displacement, fluorescence kinetic; AID 485314; Potency, µM (highest dose often 114 µM), for the others: at the top dose activity change, negative = inhibition, usual class: inhibitors; 340,000 compounds, 1.3% hits; note: % is set by controls: 0 for no effect and ±100 for the full control effect
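Human Pol beta at 10 nM; strand-displacement substrate 50 nM final. Compound exposure 15 min at room temperature before start, reaction 10 min at room temperature.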
* = called active by the depositor; [ ] = another dose, or the depositor's remark. Calls come from the whole dose curve; as a rule, active = well fitted inhibition curve with a large enough effect; inconclusive = small, poorly fitted or top-dose-only effect, or another doubt; inactive = no such curve, though single readings can be large or run the other way. Potency is the fitted concentration of half-maximal effect.

How did CC(=O)OCC1=C(C(=O)O)N2C(=O)C(NC(=O)c3ccc(F)cc3)C2SC1 (stereo not given) do in these assays?
GCN5L2 inh: -2%; POLH inh: inconclusive; GLS inhibitor: 6%; Pol kappa inh: inconclusive; Pol iota inh: inconclusive; POLB inh: -13%

Results for C#CCOc1ccc(/C=C2/C(=O)N(c3ccc(S(N)(=O)=O)cc3)N=C2C)cc1OC ?
POLH inh: inconclusive; GLS inhibitor: -1%

How did CCOC(=O)c1c(S(=O)(=O)NCC(=O)NCc2ccc(C)cc2)c(C)n(C)c1C do in these assays?
GCN5L2 inh: -2%; POLH inh: 1%; GLS inhibitor: 0%; Pol kappa inh: -8%; Pol iota inh: 23%; POLB inh: -2%

What do the screens show for `Cc1ccc(C)n1-c1cccc(NC(=O)c2ccccc2)c1`?
GCN5L2 inh: 3%; POLH inh: inconclusive; GLS inhibitor: 11%; Pol kappa inh: -13%; Pol iota inh: 1%; POLB inh: 16µM*

Results for Cc1ccc(CNC(=O)CSc2nc3c(sc4ccccc43)c(=O)n2CCCOC(C)C)cc1 ?
GCN5L2 inh: -13%; POLH inh: -3%; GLS inhibitor: 12%; Pol kappa inh: -4%[60.1 µM]; Pol iota inh: inconclusive; POLB inh: 38%

How did Cc1ccc(C(=O)NN2C(=O)c3ccc(S(=O)(=O)c4ccc(C(=O)O)cc4)cc3C2=O)cc1 do in these assays?
GCN5L2 inh: -2%; POLH inh: -18%; GLS inhibitor: -5%; Pol kappa inh: -12%; Pol iota inh: 87%; POLB inh: inconclusive

Results for Cc1cc(C)c2c(NC(=O)c3ccccc3Cl)c(C(=O)NCc3ccc(Cl)cc3)sc2n1 ?
GCN5L2 inh: -5%; GLS inhibitor: -1%; Pol kappa inh: -16%; Pol iota inh: -20%; POLB inh: 22µM*

Results for O=C(NNC(=O)c1ccc(NC(=O)c2ccccc2)cc1)Nc1ccccc1 ?
GCN5L2 inh: -2%; POLH inh: inconclusive; GLS inhibitor: 1%; Pol kappa inh: inconclusive; Pol iota inh: 40µM*; POLB inh: 11µM*

Results for CCOc1cc(CNc2ccc(N3CCCCC3)cc2)cc(Br)c1OCC(=O)NC(C)(C)C ?
GCN5L2 inh: -10%; POLH inh: -18%; GLS inhibitor: 8%; Pol kappa inh: -13%; Pol iota inh: 10%; POLB inh: 1%

How did CCCCn1c(SCC(=O)c2ccc(OC)cc2OC)nc2cc(S(N)(=O)=O)ccc21 do in these assays?
GCN5L2 inh: -16%; POLH inh: 25µM*; GLS inhibitor: 6%; Pol kappa inh: inconclusive; Pol iota inh: 45µM*; POLB inh: 40µM*

How did O=C(Nc1ccc(Cl)cc1)c1ccc2snnc2c1 do in these assays?
GCN5L2 inh: inconclusive; POLH inh: -16%; GLS inhibitor: 2%; Pol kappa inh: 7%; Pol iota inh: 23%; POLB inh: 0%

How did COc1ccc(C(CC(=O)N2CCOCC2)c2c(OC)cc(OC)c3ccc(=O)oc23)cc1 (stereo not given) do in these assays?
GCN5L2 inh: -2%; POLH inh: inconclusive; GLS inhibitor: -8%; Pol kappa inh: inconclusive; Pol iota inh: inconclusive; POLB inh: inconclusive

Results for Cc1ccccc1NC(=O)Cn1c(O)c(N=NC(=O)c2ccccc2O)c2ccccc21 ?
GCN5L2 inh: inconclusive; POLH inh: inconclusive; GLS inhibitor: -1%; Pol kappa inh: inconclusive; Pol iota inh: inconclusive; POLB inh: 10µM*

What do the screens show for `CCOc1nc2cccc(C(=O)OC(C)OC(=O)OC3CCCCC3)c2n1Cc1ccc(-c2ccccc2-c2nn[nH]n2)cc1` (stereo not given)?
GCN5L2 inh: 20µM*; Pol kappa inh: inconclusive

How did COc1ccc(S(=O)(=O)NCCc2nnc3ccc(SCC(=O)Nc4cc(C)cc(C)c4)nn23)cc1 do in these assays?
GCN5L2 inh: -15%; POLH inh: -6%; GLS inhibitor: 3%; Pol kappa inh: -9%; Pol iota inh: 24%; POLB inh: -8%

Results for O=c1cc(-c2cccc(O)c2O)oc2ccccc12 ?
Pol kappa inh: 13µM*

How did CC(=O)OCC(=O)N1N=C(c2ccc3ccccc3c2)CC1c1ccccc1 (stereo not given) do in these assays?
GCN5L2 inh: -11%; POLH inh: -14%; GLS inhibitor: -2%; Pol kappa inh: -9%; Pol iota inh: 55%; POLB inh: -6%

Results for O=c1c(-c2ccc(Cl)cc2)nc2cnc(N3CCOCC3)nc2n1Cc1ccc(F)cc1 ?
GCN5L2 inh: -7%; Pol kappa inh: 3%[60.1 µM]

Results for CC(=O)c1sc2nsc(SCCN3CCCC3)c2c1N ?
GCN5L2 inh: -12%; POLH inh: 4%; GLS inhibitor: 2%; Pol kappa inh: -27%; Pol iota inh: 18µM*; POLB inh: 1%

What do the screens show for `O=C1N=c2ccc([N+](=O)[O-])cc2=C1c1sc(=O)[nH]c1O`?
GCN5L2 inh: -24%; POLH inh: -19%; GLS inhibitor: inconclusive; Pol kappa inh: 89µM*; Pol iota inh: 15%; POLB inh: 1%

What do the screens show for `CC12CCC3C(CC3(C)C)C(C)(CCC1=O)O2` (stereo not given)?
GCN5L2 inh: 0%; Pol kappa inh: -4%[60.1 µM]

Results for Cc1c2cc[n+](CCN3CCCCC3)cc2c(C)c2c1[nH]c1ccc(O)cc12 ?
POLH inh: 2.8µM*; GLS inhibitor: -8%; Pol kappa inh: 35µM*; Pol iota inh: 25µM*

Results for CC#CCC(C)[C@H](O)/C=C/C1[C@H](O)C[C@@H]2C/C(=C\CCCC(=O)O)C[C@H]12 (stereo not given in full) ?
GLS inhibitor: -7%

What do the screens show for `Clc1ccc(-c2csc3ncnc(Sc4nnnn4C4CC4)c23)cc1`?
Pol kappa inh: -2%; Pol iota inh: -17%

How did CCOc1cc(/C=C2/C(=N)N3C(=NC2=O)SN=C3S(=O)(=O)CC)ccc1OC(=O)c1ccco1 do in these assays?
GCN5L2 inh: inconclusive; POLH inh: 79µM*; GLS inhibitor: -5%; Pol kappa inh: 4%; Pol iota inh: inconclusive; POLB inh: -9%

What do the screens show for `N#Cc1ccccc1S(=O)(=O)N1CCN(C(=O)C2COc3ccccc3O2)CC1` (stereo not given)?
GCN5L2 inh: -10%; POLH inh: inconclusive; GLS inhibitor: -4%; Pol kappa inh: -37%; Pol iota inh: 79µM*
